# TGFb inhibitor – TGF-b pathway inhibition. hit rate 1.2% among 410,000. Potency, µM (doses to about 46.1 µM), without a hit: at the top dose activity, negative = inhibition, usual class: inhibitors. AID 588855. HepG2 CAGA-GFP TGF-b/SMAD3 reporter, GFP fluorescence, 18 h; TGF-beta stimulated, 500 pg/mL final; note: % is set by controls: 0 for no effect and ±100 for the full control effect; nearly all actives have a fitted effect of over 65% in size
#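 HEPG2 CAGA-GFP, 1000 cells/well; 2 h settle, 37 C; cpd via pin tool; TGF-b 500 pg/mL final; 18 h, 37 C; GFP imaging ex488/em500-530; %Activity normalised to -TGF-b and +DMSO controls; CRC fit, curve class.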
# TDP1 cell CPT – growth inhibition of DT40 Tdp1-/-;hTDP1 cells with camptothecin (screen for TDP1 inhibitors) | chicken DT40 Tdp1-/-;hTDP1 cells + 20 nM CPT, ATP luminescence, 48 h | Potency, µM (series often up to 46.2 µM), without a hit: top-dose activity change, negative = growth inhibition, hits mostly inhibitors | hit rate 12% among 420,000; note: % is set by controls: 0 for no effect and ±100 for the full control effect; nearly all actives have a fitted effect of over 55% in size
#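 Chicken DT40 Tdp1-/- cells complemented with human TDP1, 400 cells/well, exposed to compounds plus 20 nM camptothecin for at least 48 h at 37 C; viability read as ATP content by CellTiter-Glo luminescence.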
# ATXN2 expr inh – inhibitors of ATXN2 expression; HEK-293 ATXN2-luciferase reporter, luminescence, 24 h; Potency, µM (series often up to 57 µM), inactives show at the highest dose activity change, negative = inhibition, actives largely listed as inhibitors; hit rate 0.72% among 360,000; AID 1745845; note: % is set by controls: 0 for no effect and ±100 for the full control effect; nearly all actives have a fitted effect of over 55% in size
#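 qHTS (up to 57 uM final) was run with 24 h compound exposure of reporter cells at 37 °C. Each well was multiplexed: SteadyGlo luminescence measured ATXN2-luciferase expression after a fluorogenic Gly-Phe-AFC viability readout (25 uM final).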
# DT40 TDP1 no CPT – qHTS for Inhibitors of human tyrosyl-DNA phosphodiesterase 1 (TDP1): qHTS in cells in absence of CPT | DT40 Tdp1-/- hTDP1 cells, no CPT, ATP luminescence, 48 h | Potency, µM (top dose mostly 46.2 µM), for inactives: at the highest dose activity change, negative = growth inhibition, most hits filed as inhibitors | hit rate 15% among 420,000 | AID 686978, 2013; note: % is set by controls: 0 for no effect and ±100 for the full control effect; nearly all actives have a fitted effect of over 55% in size
#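 Camptothecin absent (DMSO only). Human TDP1-complemented DT40 knockout cells, 400 cells/well, 37 °C for minimum 48 hr; ATP measured via CellTiter-Glo, 30 min dark incubation, luminescence.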
# HepG2 tox – HepG2 cytotoxicity, counter-screen for TGF-b inhibitors. HepG2 CAGA-GFP viability, ATP luminescence, 18 h. Potency, µM (highest dose often 46.1 µM), for the others: at the highest dose activity change, negative = cytotoxicity, most hits filed as cytotoxic. hit rate 0.76% among 410,000. AID 588856
#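 CellTiter-Glo luminescence gave cytotoxicity after 18 hours at 37 degrees C. The cells were HepG2 CAGA-GFP in 1% FBS DMEM, stimulated with 500 pg/mL TGF-beta after compound addition. %Activity was normalised to no-cell wells (complete cell-killing) and DMSO (no toxicity), and curves were fitted and classified.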
# S2 tox – reduces viability in counter-screen for ATXN expression inhibitors; S2 cells (HEK-293 line with an ATXN2-luciferase reporter) viability, CellTiter-Fluor protease fluorescence, 24 h; Potency, µM (top dose mostly 56.7 µM), actives largely listed as cytotoxic; hit rate 0.49% among 400,000; AID 651635; note: nearly all actives have a fitted effect of over 40% in size
# The depositor's hits bear a star; i = inactive; ? = inconclusive; / = not tested or not shown. Sampled rows, rich in hits. Any-hit rate of the full collection: about 17%. Calls come from the whole dose curve; as a rule, active = well fitted curve in the direction sought with a large enough effect; inconclusive = small, poorly fitted or top-dose-only effect, or another doubt; inactive = no such curve, though single readings can be large; an effect the other way counts as inactive or inconclusive. Potency is the fitted concentration of half-maximal effect.
SMILES,TGFb inhibitor,TDP1 cell CPT,ATXN2 expr inh,DT40 TDP1 no CPT,HepG2 tox,S2 tox
O=C(/C=C/c1ccccc1O)c1ccco1,?,18µM*,-4%,21µM*,-57%,i
COc1ccc(C(=O)NC(C(=O)OCC(=O)Nc2sccc2C(N)=O)C(C)C)cc1 (centres undefined),-9%,?,-23%,23µM*,-6%,i
CCN(Cc1ccccc1)C(=O)CN1C(=O)COc2ccc(S(=O)(=O)N(CC)CC)cc21,-7%,23µM*,-13%,?,3%,i
CN(Cc1cccs1)C(=O)c1cccc(S(=O)(=O)N2CCCCCC2)c1,-5%,-22%,6%,-17%,5%,?
O=C(Cn1ncc2c(=O)oc3ccccc3c21)N1CCN(c2ccccn2)CC1,-3%,1%,-12%,-16%,-24%,i
COC(=O)c1cc2oc3ccccc3c2n1Cc1ccccc1Cl,/,20%,/,-6%,1%,/
COC(=O)[C@H](Cc1ccccc1)NC(=O)N1CCCCCC1,1%,-10%,17%,11%,-2%,i
c1ccc(-c2c[n+]3c(n2-c2ccccc2)SCC3)cc1,-8%,?,-17%,21µM*,19%,i
COCCn1c(SCC(=O)Nc2cc(C)on2)nnc1-c1ccccc1,18%,-12%,-8%,-14%,3%,i
COc1ccc2c(c1)C(=O)CC2,3%,-6%,/,-2%,-20%,/
CCOc1ccc(CCNC(=O)c2ccc3c(c2)N(Cc2ccc(F)cc2)CCS3)cc1,3%,?,8%,15µM*,-47%,i
Cc1cc2ccccc2n1CCNC(=O)c1cccc(Br)c1,?,21µM*,-27%,12µM*,-30%,i
CCn1cc(C(=O)O)c(=O)c2cc(F)c(N3CCN(C(=S)NC(=O)c4ccccc4Br)CC3)cc21,14%,?,5%,21µM*,11%,i
CN(C)Cc1ccccc1-c1nc(NC2CCNCC2)c2ccccc2n1,/,0.37µM*,/,0.65µM*,/,/
COc1cccc(CNC(=O)C2CCN(Cc3cc4ccccc4n3Cc3ccc(C)cc3)CC2)c1,-25%,?,-12%,21µM*,-6%,?
CCCCCn1c(=O)c2c(nc3n2CCN3c2ccc(Br)cc2)n(C)c1=O,?,?,/,?,0%,/
CN1OC[C@@H]2CN[C@H](c3cccc(Oc4ccccc4)c3)C[C@@H]21,2%,-4%,21%,-1%,-25%,i
CC1(C)CC(=O)C2=C(C1)NC1=C(C(=O)c3ccccc31)C2c1ccc(Cl)cc1 (centres undefined),?,?,0%,?,-45%,?
O=C(CN1C(=O)NC2(CCCCCCC2)C1=O)Nc1ccc(OC(F)F)cc1,?,23µM*,-23%,18µM*,-43%,i
O=C(NCC(c1cccs1)N1CCOCC1)c1cnc(Cl)c(Cl)c1 (centres undefined),8%,?,?,?,-4%,?
CSCCC(NS(=O)(=O)c1ccccc1F)C(=O)N1CCCCCC1 (centres undefined),-12%,-16%,-2%,14%,-9%,i
CC(=O)Nc1ccc(C(=O)N2CCCC(c3cc(C(=O)NCc4ccc(F)cc4)no3)C2)cc1 (centres undefined),-23%,?,-16%,?,-23%,i
O=C(COc1ccc(Br)cc1)N(Cc1cccs1)C1CCS(=O)(=O)C1 (centres undefined),6%,-27%,-2%,-5%,6%,i
Cc1ccc(C(=O)Cc2ccccc2)cc1,0%,9%,25%,15%,9%,i
CCCCNc1c(-c2ccc(OC)c(SC(C)CC)c2)nc2cc(C)ccn12 (centres undefined),11µM*,16µM*,25µM*,15µM*,11µM*,32µM*
SMILES,TGFb inhibitor,TDP1 cell CPT,ATXN2 expr inh,DT40 TDP1 no CPT,HepG2 tox,S2 tox
CC(C)(C)c1ccc(S(=O)(=O)N2CCN(CCC#N)CC2)cc1,8%,-11%,5%,-17%,-1%,i
N#Cc1ccccc1S(=O)(=O)N1CCN(C(=O)CCNS(=O)(=O)c2ccc(Cl)cc2)CC1,-20%,-23%,-6%,-24%,-36%,i
Cc1ccc(NC(=O)Cn2nc(C)c3nn(-c4ccc(Cl)cc4)c(C)c3c2=O)cc1C,?,?,/,15µM*,-1%,/
O=C1NC[C@H](Cc2ccc(O)cc2)N(C[C@@H]2CCCN2C[C@H](Cc2ccccc2)N2C[C@H](Cc3ccccc3)N(CC3CCCCCC3)C(=O)C2=O)C1=O,/,?,-11%,?,/,?
COc1ccc(CCN=C(N)NS(=O)(=O)c2cc(F)ccc2F)cc1,15%,-18%,5%,-22%,-8%,i
Cc1cc(NC(=O)CC23CC4CC(C2)CC(CC(=O)Nc2cc(C)on2)(C4)C3)no1,14%,-3%,-9%,1%,-14%,i
OC[C@H](S)CS,?,8.9µM*,/,16µM*,5%,/
COC(=O)c1ccc2nc(-c3ccc(Cl)cc3)c(Cc3cccc(Cl)c3)n2c1,/,?,23%,18µM*,/,i
COc1ccc(CNCC(O)(c2ccccc2)c2ccccc2)cc1,-9%,?,-18%,18µM*,-29%,i
CC1=C(C(=O)N(C(C)C)C(C)C)CC(CC(=O)NCCc2ccccn2)C(=O)N1CCC1=CCCCC1 (centres undefined),-28%,?,-11%,?,1%,?
COc1ccc(CCNc2oc(COc3ccc(F)cc3)nc2C#N)cc1,16µM*,18µM*,-4%,?,-43%,i
COCCn1c(SCC(=O)NC(=O)Cc2ccccc2)nc2ccccc2c1=O,11%,2%,-2%,-2%,5%,i
COc1ccccc1NC(=O)c1coc(=O)c(Br)c1,-29%,0.73µM*,15%,2.1µM*,-2%,i
Cc1ccccc1OCCn1cc(C(=O)O)c2ccccc21,-9%,13%,7%,12%,-8%,i
Cc1nc2ccccn2c1C(=O)N/N=C/c1ccccc1[N+](=O)[O-],14%,-15%,-5%,-1%,1%,i
COc1cccc(-c2nc(NC3CCNCC3)c3ccccc3n2)c1,/,?,/,21µM*,/,/
Cc1[nH]n(-c2ccccc2)c(=O)c1/C=N/N1CCOCC1,2%,-14%,14%,-1%,-14%,i

# Screening data from PubChem.
